Values without a mark were called inactive. Results filed as inconclusive are left out. Calls of active or inactive are those of the source. Unless noted, the call rests on the fitted dose curve; in most records, active means well fitted curve in either direction with a large enough effect (not every such curve was filed as active); inconclusive means small, poorly fitted or top-dose-only effect, or another doubt; inactive means flat fitted curve, though single readings scatter. A value given as a limit tells only on which side of the number the result lay.

For test [1], the target named is Lysosomal acid glucosylceramidase (Homo sapiens) (UniProt P04062). The test can be described thus: Glucocerebrosidase-p2 (AID 348; in the data active means potency below about 10 µM; further: potency means the concentration at half of the fitted maximal effect). The settings on record: purified GBA, blue fluorogenic substrate, 40 min. In a few lines: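 Compounds titrated from 0.6 nM upwards against 0.2 nM enzyme in pH 5.9 citric acid/KH2PO4, taurocholate, tween-20; blue fluorogenic substrate 80 uM, 40 min room temperature, stopped and read Ex 365/Em 440 for AC50.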
Sequence of Lysosomal acid glucosylceramidase (Homo sapiens) (P04062 whole entry, looked up): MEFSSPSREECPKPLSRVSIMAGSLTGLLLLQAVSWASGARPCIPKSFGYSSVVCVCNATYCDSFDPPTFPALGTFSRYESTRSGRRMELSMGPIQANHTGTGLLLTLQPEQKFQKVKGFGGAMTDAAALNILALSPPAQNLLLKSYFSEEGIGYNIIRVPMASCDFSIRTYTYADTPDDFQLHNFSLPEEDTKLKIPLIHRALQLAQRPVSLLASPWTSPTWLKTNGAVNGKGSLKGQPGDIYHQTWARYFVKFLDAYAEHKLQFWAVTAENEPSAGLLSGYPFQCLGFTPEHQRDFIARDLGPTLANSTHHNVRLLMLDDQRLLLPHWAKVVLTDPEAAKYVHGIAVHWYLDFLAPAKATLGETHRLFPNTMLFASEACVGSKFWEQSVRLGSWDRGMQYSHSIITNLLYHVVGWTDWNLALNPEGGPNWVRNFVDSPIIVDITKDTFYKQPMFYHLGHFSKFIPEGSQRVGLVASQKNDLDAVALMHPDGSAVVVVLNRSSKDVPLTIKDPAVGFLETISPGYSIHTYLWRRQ

Test [2] can be described thus: AP1 Signaling Pathway (AID 357).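 Further: ME-180 reporter cells stimulated with EGF at its EC50 level; on the % scale 0 is the no-effect control and ±100 the full control effect.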 The settings on record: ME-180 AP-1-bla reporter, EGF-induced, beta-lactamase ratio, 5 h; at 7.69 µM (top of the series) unless noted. The procedure, abridged:
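Read-out was the 460nm/530nm emission ratio (excitation 405nm) after CCF4 loading for 2.5 hours at room temperature. Cells carried an AP-1-driven beta-lactamase reporter, were stimulated with EC50 EGF plus compound for 5 hours, and AC50 values came from titrations.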

In test [3] the target is Cytochrome P450 1A2 (Homo sapiens) (UniProt P05177). Kind of test: p450-cyp1a2 (AID 410; calls by dose curve; further: potency means the concentration at half of the fitted maximal effect;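 on activity change, negative = inhibition: -100% = full effect of reference inhibitor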). The conditions noted are these: recombinant CYP1A2, luciferin-ME demethylation, luminescence; series mostly up to 11.4 µM. In a few lines:
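Human CYP1A2 (20nM) demethylated Luciferin-ME at its Km (100uM) in 100mM KPO4. After 10 min compound preincubation, NADPH regeneration ran the reaction 60 min at room temperature. Luciferin was read by luminescence, normalized to 57 uM furafylline.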

Test [4] is described as follows: NFAT Signaling Pathway (AID 444).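 Further: carbachol stimulus at about its EC50 of 1 µM final; on the % scale 0 is the no-effect control and ±100 the full control effect.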 The settings on record: Jurkat NFAT-bla M1, carbachol, beta-lactamase ratio, 5 h; at 7.69 µM (top of the series) unless noted. In a few lines:
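Jurkat cells with NFAT-driven β-lactamase reporter and co-expressed M1 receptor, stimulated with carbachol (final 1 uM, ~EC50), compound titration, 5 h at 37 °C. CCF4 loaded 1 h at RT; 460/530 nm ratio gave %activity and AC50.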

A short description of test [5]: Stat Signaling Pathway (AID 446).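 Further: ME-180 cervical cancer cells given 40 pM IL-6 alongside compound; SIE-controlled beta-lactamase reporter measured as 460/530 nm FRET emission ratio; on the % scale 0 is the no-effect control and ±100 the full control effect.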 The settings on record: ME-180 SIE beta-lactamase reporter, IL-6 stimulated, 5 h; at 7.69 µM (top of the series) unless noted. The procedure, abridged: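 ME-180 SIE-bla cells; overnight plating; cpd + IL-6 40 pM, 5 h, 37 C; LiveBLAzer 2.5 h RT; 460/530 nm emission ratio. Normalized to 300 pM IL-6 and 125 nM JAK inhibitor controls.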

Test [6] has as its target Glucocorticoid receptor (Homo sapiens) (UniProt P04150). Kind of test: GR-GFP Redistribution (AID 450;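 active means compounds whose dose series gives a full or clear partial fitted curve of increased nuclear translocation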; further: potency means the concentration at half of the fitted maximal effect). The conditions noted are these: U2OS GR-GFP nuclear translocation, laser cytometry, 2 h.
Test [7] has the same target. Kind of test: GR-EFC Redistribution (AID 451; calls by dose curve; further: potency means the concentration at half of the fitted maximal effect). The conditions noted are these: CHO-K1 GR-EFC translocation, beta-gal luminescence, 2 h. The procedure, abridged: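 CHO-K1 cells expressing nuclear EA and GR-ED fragments of b-gal; compounds titrated up to 46 uM final, 2 h at 37 C. GR nuclear translocation read as complemented b-gal luminescence after 1 h RT detection.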

For test [8], the target named is Mitogen-activated protein kinase 10 (Mus musculus) (UniProt Q61831). The test can be described thus: JNK3 AlphaScreen Assay (AID 530).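 Further: kinase came from lysate of stimulated human HepG2 cells; signal reports phosphorylation of biotinylated GST-cJun 1-79 at Ser73 with 10 µM ATP; on the % scale 0 is the no-effect control and ±100 the full control effect.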 The settings on record: JNK3 lysate, c-Jun phosphorylation; series mostly up to 11.4 µM. In a few lines: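 qHTS format: compounds tested as titrations against IL-1beta/TNF-alpha-activated HepG2 lysate JNK3 with biotin-GST-cJun substrate and 10 uM ATP at room temperature. Loss of anti-phospho-cJun AlphaScreen signal indicates inhibition.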
On the technique in general: Alpha assays give light when donor and acceptor beads are brought close together.

Test [9] has as its target 3',5'-cyclic-AMP phosphodiesterase 4B (Homo sapiens) (UniProt Q07343). The test can be described thus: qHTS Assay for Inhibitors of PDE-IV (AID 607; active means well fitted activation curve with a large enough effect in the main read-out, with a control signal flat, not every such curve was filed as active; further: % of control where 0% means no effect). The settings on record: HEK293 ACTOne CNG channel cells, membrane potential fluorescence; series mostly up to 22.9 µM. In a few lines: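 ACTOne HEK293 cells carry a modified cAMP-gated CNG channel and express endogenous PDE4; plated 1000 cells/well, compounds up to 22.9 uM final. Membrane-potential dye fluorescence (ex 535/em 590) was read; parental cells received 10 uM forskolin + 100 uM RO 20-1724.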

For test [10], the target named is Cytochrome P450 3A4 (Homo sapiens) (UniProt P08684). Kind of test: qHTS Assay for Activators of Cytochrome P450 3A4 (AID 885; active means well fitted curve in the direction sought with a large enough effect; an effect the other way counts as inactive or inconclusive; further: nearly all actives have a fitted effect of over 65% in size). The settings on record: recombinant CYP3A4, Luciferin-PPXE luminescence, 60 min; series mostly up to 11.4 µM. The procedure, abridged: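 20nM CYP3A4 + 25uM Luciferin-PPXE (=KM), 200mM KPO4; cpd 10 min RT; NADPH regen, 60 min RT; stop w/ detection buffer, 20 min; luminescence. Normalized to 57 uM ketoconazole.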
Sequence of Cytochrome P450 3A4 (Homo sapiens) (P08684 whole entry, looked up): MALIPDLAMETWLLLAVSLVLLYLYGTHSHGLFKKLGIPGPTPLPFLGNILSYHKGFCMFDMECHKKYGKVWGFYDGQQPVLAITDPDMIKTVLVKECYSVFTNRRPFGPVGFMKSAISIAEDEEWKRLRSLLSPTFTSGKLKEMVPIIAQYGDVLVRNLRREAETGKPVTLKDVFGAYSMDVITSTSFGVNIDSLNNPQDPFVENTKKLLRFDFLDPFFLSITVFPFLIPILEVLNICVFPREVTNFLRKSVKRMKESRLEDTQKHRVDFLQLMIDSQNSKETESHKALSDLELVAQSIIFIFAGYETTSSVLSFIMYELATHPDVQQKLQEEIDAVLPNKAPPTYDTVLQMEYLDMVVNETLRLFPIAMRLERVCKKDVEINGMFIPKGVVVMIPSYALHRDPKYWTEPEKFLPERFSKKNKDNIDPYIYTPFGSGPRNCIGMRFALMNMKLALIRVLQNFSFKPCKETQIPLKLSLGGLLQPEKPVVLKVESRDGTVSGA
In general terms: In qHTS, concentration-response curves come from the screen itself.

In test [11] the target is Cytochrome P450 2D6 (Homo sapiens) (UniProt P10635). Kind of test: qHTS Assay for Inhibitors and Substrates of Cytochrome P450 2D6 (AID 891; active means well fitted curve in the direction sought with a large enough effect; an effect the other way counts as inactive or inconclusive; further: potency means the concentration at half of the fitted maximal effect; nearly all actives have a fitted effect of over 60% in size). The conditions noted are these: recombinant CYP2D6, luciferin-ME EGE luminescence; series mostly up to 11.4 µM. In a few lines: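 Human CYP2D6 (5 nM) with 30 uM Luciferin-ME EGE (at Km) in 100 mM KPO4, compound preincubated 10 min, then NADPH regeneration system for 60 min at room temperature. Luciferin read by luminescence; normalized to 1.43 uM quinidine.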
Sequence of Cytochrome P450 2D6 (Homo sapiens) (P10635 whole entry, looked up): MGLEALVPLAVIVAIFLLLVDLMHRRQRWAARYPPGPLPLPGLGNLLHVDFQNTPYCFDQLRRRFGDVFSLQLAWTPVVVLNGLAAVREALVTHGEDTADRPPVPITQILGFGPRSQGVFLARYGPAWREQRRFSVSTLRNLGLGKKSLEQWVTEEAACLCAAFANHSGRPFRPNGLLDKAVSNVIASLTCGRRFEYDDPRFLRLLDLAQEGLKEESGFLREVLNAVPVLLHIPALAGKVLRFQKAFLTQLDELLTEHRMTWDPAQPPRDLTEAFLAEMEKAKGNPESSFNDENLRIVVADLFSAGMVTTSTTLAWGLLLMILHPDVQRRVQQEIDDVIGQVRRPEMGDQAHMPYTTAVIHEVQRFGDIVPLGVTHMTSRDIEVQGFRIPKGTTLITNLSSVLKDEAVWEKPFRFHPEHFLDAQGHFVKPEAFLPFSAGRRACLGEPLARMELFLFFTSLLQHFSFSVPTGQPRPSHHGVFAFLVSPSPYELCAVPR

Sequence of Glucocorticoid receptor (Homo sapiens) (P04150 whole entry, looked up, the tested form may be a part): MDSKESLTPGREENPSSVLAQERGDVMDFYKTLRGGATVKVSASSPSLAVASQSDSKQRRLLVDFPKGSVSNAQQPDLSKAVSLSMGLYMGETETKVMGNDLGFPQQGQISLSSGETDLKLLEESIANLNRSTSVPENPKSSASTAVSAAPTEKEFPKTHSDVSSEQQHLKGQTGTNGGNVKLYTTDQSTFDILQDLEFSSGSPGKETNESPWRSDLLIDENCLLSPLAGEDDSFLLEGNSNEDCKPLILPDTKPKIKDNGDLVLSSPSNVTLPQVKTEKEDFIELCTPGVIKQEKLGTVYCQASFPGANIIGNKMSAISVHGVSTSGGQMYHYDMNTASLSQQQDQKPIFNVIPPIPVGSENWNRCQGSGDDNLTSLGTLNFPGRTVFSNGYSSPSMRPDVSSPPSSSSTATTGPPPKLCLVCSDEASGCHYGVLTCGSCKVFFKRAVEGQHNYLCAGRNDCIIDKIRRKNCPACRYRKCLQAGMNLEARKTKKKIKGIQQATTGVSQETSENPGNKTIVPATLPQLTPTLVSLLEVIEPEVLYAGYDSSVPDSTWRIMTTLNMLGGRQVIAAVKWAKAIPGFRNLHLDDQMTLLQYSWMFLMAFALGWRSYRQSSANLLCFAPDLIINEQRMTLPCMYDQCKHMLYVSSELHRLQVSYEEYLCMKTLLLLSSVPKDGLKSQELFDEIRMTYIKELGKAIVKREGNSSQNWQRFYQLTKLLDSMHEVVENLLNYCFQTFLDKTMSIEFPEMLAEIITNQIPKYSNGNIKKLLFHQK
Sequence of 3',5'-cyclic-AMP phosphodiesterase 4B (Homo sapiens) (Q07343 whole entry, looked up): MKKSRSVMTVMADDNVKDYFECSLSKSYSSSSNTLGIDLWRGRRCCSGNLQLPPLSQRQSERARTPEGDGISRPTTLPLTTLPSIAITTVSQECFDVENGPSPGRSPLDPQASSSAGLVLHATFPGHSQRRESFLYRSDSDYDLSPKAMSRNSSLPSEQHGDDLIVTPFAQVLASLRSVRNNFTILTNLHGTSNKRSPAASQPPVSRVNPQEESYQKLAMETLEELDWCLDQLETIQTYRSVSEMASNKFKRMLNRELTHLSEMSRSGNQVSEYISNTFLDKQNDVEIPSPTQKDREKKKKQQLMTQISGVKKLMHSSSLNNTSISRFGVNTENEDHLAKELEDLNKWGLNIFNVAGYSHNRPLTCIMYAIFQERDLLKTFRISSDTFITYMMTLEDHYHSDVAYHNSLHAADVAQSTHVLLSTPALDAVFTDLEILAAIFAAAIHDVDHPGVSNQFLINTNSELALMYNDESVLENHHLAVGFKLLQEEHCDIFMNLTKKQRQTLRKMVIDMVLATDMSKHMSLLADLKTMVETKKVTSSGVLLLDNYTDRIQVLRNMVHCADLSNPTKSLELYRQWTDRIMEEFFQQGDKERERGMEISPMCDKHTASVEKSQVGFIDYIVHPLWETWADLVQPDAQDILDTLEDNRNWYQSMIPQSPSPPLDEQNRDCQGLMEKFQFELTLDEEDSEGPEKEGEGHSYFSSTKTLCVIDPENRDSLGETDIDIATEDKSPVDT
Sequence of Cytochrome P450 1A2 (Homo sapiens) (P05177 whole entry, looked up): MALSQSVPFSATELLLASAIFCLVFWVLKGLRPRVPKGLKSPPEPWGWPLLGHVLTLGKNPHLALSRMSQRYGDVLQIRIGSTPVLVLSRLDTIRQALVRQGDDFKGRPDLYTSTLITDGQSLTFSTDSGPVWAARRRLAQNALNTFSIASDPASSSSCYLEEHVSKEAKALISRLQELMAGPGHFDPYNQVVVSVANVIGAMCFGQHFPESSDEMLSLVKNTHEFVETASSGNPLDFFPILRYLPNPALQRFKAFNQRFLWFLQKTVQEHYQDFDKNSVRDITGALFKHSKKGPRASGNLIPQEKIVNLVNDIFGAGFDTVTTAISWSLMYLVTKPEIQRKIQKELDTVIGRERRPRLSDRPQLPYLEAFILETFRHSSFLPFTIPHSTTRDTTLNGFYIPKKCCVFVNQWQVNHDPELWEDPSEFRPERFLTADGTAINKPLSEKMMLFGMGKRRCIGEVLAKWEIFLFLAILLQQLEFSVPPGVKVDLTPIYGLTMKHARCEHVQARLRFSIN

For `CC1=NN(C(=O)c2ccncc2)C(=O)[C@@H]1N=Nc1ccc2ccccc2c1`, the Potency in test [1] is more than 11.4 µM; in test [3] it was 0.158 µM (active); in test [6] it was more than 46 µM; in [7], more than 9.22 µM. Also, the activity change, negative = inhibition in test [2] is -15.6%; in [4], 11.9%. In addition, the activity, negative = inhibition in test [5] was -4.73%. The Potency entry in test [8], in [9] and in test [10] was “inactive” each time.

Turning to `O=C(NNS(=O)(=O)c1ccccc1)c1cccnc1`, the Potency is more than 11.4 µM in test [1], more than 46 µM in test [6] and more than 9.22 µM in test [7]. Further, the values for the activity change, negative = inhibition in test [2], in [3] and in [4] were 16.3%, 2.2% [at 2.29 µM] and 7.27%, respectively. For the same compound, the activity, negative = inhibition in [5] was 2.24%. Further, the Potency result in test [8], in [9] and in test [10] was “inactive” each time.

In the case of `Cc1nc2cnc(Oc3cccc(Cl)c3)nc2n(C[C@H]2CCCO2)c1=O`, the Potency was more than 11.4 µM in [1], 7.94 µM (active) in test [3], more than 9.22 µM in test [6] and more than 46 µM in test [7]. Further, the activity change, negative = inhibition is -15.8% in test [2] and -3.55% in test [4]. In test [5], the activity, negative = inhibition was -6.17%. Further, the Potency result in test [8], in test [9] and in test [10] was “inactive” in each case.

On to `OCCNc1ncnc2nc[nH]c12`, for which the values for the Potency in [1], in [6] and in [7] were more than 11.4 µM, more than 46 µM and more than 9.22 µM, respectively. Besides, the activity change, negative = inhibition in [2] is 7.92%; in test [4], 9%. The Potency entry in [3], in test [8], in [9] and in test [10] was “inactive” in each case. In [5], the activity, negative = inhibition was 2.92%.

As to `COc1ncc2nc(-c3cc(F)cc(F)c3)c(=O)n(C[C@H]3CCCO3)c2n1`, the Potency was more than 11.4 µM in test [1], 3.16 µM (active) in test [3], more than 9.22 µM in test [6] and more than 46 µM in test [7]. The activity change, negative = inhibition in test [2] is -0.553%; in test [4] it was -10.9%. Also, the activity, negative = inhibition in test [5] is -4.03%. The Potency entry in [8], in test [9] and in test [10] was “inactive” in each case.

`CC(C)(C)CC(C)(C)c1ccc(O)c(C[N+](C)(C)[O-])c1`: the Potency was more than 11.4 µM in test [1], more than 46 µM in test [6] and more than 9.22 µM in test [7]. In addition, the activity change, negative = inhibition is 0.484% in test [2], -17.9% [at 2.29 µM] in test [3] and 17.3% in test [4]. Besides, in [5], the activity, negative = inhibition is 0.425%. Further, the Potency entry in test [8], in [9] and in [10] was “inactive” in each case.

As to `O=C(CSC1=NCCN1)Nc1ccccc1`, the Potency in [1] is more than 11.4 µM; in test [3], 3.98 µM (active); in test [6], more than 46 µM; in test [7], more than 9.22 µM; in test [11], 1.58 µM (active). The activity change, negative = inhibition is 15% in test [2] and -6.05% in test [4]. The activity, negative = inhibition in test [5] was -2.98%. Moreover, the Potency result in [8], in test [9] and in test [10] was “inactive” throughout.

As to `[O-][n+]1c(CN2CCCCC2)nc2cccc3c2c1-c1ccccc1-3`, the Potency in [1] was more than 11.4 µM; in test [3] it was 1.58 µM (active); in [6], more than 46 µM; in test [7], more than 9.22 µM. Besides, the values for the activity change, negative = inhibition in test [2] and in test [4] were -8.04% and 26.2%, respectively. Also, the activity, negative = inhibition in test [5] was 6.89%. The Potency result in test [8], in test [9] and in test [10] was “inactive” each time.

Turning to `O=[N+]([O-])c1cc(Cl)cc2c1nc(NCCO)c1ccccc12`, the Potency in [1] is more than 11.4 µM; in [3] it was 0.02 µM (active); in [6], more than 46 µM; in [7], more than 9.22 µM. The activity change, negative = inhibition in test [2] was -24%; in test [4], 22.6%. In [5], the activity, negative = inhibition is -3.56%. For the same compound, the Potency entry in [8], in test [9] and in [10] was “inactive” each time.

Consider `N/N=C1/c2ccccc2N[C@H]1OC(=O)Nc1cccc(Cl)c1`, for which the Potency in [1] is more than 11.4 µM; in test [3] it was 0.794 µM (active); in [6] it was more than 46 µM; in [7] it was more than 9.22 µM. Further, the activity change, negative = inhibition in [2] was -17.3%; in test [4], -19.2%. Moreover, in test [5], the activity, negative = inhibition was -0.394%. The Potency result in [8], in [9] and in test [10] was “inactive” each time.

Regarding `CC(C)C[C@@H](N)C(=O)Nc1ccc2ccccc2c1`, the Potency in test [1] is more than 11.4 µM; in test [3] it was 1.58 µM (active); in test [6], more than 46 µM; in [7], more than 9.22 µM. Moreover, the results for the activity change, negative = inhibition in [2] and in test [4] were 9.25% and 8.34%, respectively. Besides, in test [5], the activity, negative = inhibition is -2.09%. The Potency result in test [8], in test [9] and in test [10] was “inactive” throughout.

Regarding `c1cncc(-c2cc(-c3cc(-c4cccnc4)n[nH]3)[nH]n2)c1`, the Potency in [1] was more than 11.4 µM; in [3], 0.501 µM (active); in [6], more than 46 µM; in test [7] it was more than 9.22 µM. The activity change, negative = inhibition in [2] was 4.4%; in test [4], 14%. For the same compound, in test [5], the activity, negative = inhibition was -1.32%. Also, the Potency result in test [8], in test [9] and in test [10] was “inactive” throughout.

With `COCCn1c(=O)c(-c2cc(F)cc(F)c2)nc2cnc(OC)nc21`, the Potency in test [1] was more than 11.4 µM; in [3], 3.98 µM (active); in [6] it was more than 9.22 µM; in test [7] it was more than 46 µM. In addition, the activity change, negative = inhibition in [2] is -11.6%; in test [4], -5.01%. Moreover, the activity, negative = inhibition in test [5] was -2.4%. Besides, the Potency result in test [8], in test [9] and in test [10] was “inactive” in each case.

Regarding `CN1CCN(Cc2nc3cccc4c3c([n+]2[O-])-c2ccccc2-4)CC1`, the Potency is more than 11.4 µM in test [1], 1.26 µM (active) in test [3], more than 46 µM in [6] and more than 9.22 µM in test [7]. Further, the activity change, negative = inhibition in test [2] was -4.75%; in [4], 9.77%. The activity, negative = inhibition in [5] is 6.12%. Moreover, the Potency result in test [8], in [9] and in test [10] was “inactive” each time.

Take `ON(CCc1ccccn1)Cc1ccccc1`: the Potency is more than 11.4 µM in test [1], 2.51 µM (active) in test [3], more than 46 µM in test [6] and more than 9.22 µM in [7]. Besides, the activity change, negative = inhibition in test [2] is -1.79%; in test [4], 10.2%. For the same compound, the activity, negative = inhibition in test [5] was -0.0119%. Moreover, the Potency result in [8], in test [9] and in test [10] was “inactive” each time.

Source of the values: PubChem BioAssay (NCATS).
